Results from PubChem BioAssay AID1159580 (chemical genetic matrix, 2015).
About 2,000 (36%) of roughly 5,500 compounds were called active. Inconclusive results (about 18%) are left out. Cut-off read from the data, not from the text of the source: active = normalized growth mostly below about 0.91 (no sharp cut-off); inconclusive = no clear call, values can overlap the other calls; inactive = mostly above about 0.92. Some of the results follow.

Assay: chemical genetic growth profiling, strain panel (AID 1159580);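 note: tested at 20 µM; growth read once vehicle control cultures reached saturation at 30 °C; 1 = growth at the plate median or of vehicle wells; lower values mean less growth of the strain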
Details: growth OD

Measured: normalized growth

COc1c(O)cc(O)cc1O
inactive: S. cerevisiae deletion strains, locus YJR066W, strain TOR1, active compounds read low 0.977 | S. cerevisiae deletion strains, locus YKL009W, strain mrt4, active compounds read low 1.07 | S. cerevisiae deletion strains, locus YKL068W, active compounds read low 0.995 | S. cerevisiae deletion strains, locus YKL085W, strain MDH1 (second series), active compounds read low 1.02 | S. cerevisiae deletion strains, locus YKL085W, strain MDH1, active compounds read low 1.02 | S. cerevisiae deletion strains, locus YKL160W, strain elf1, active compounds read low 1.02 | S. cerevisiae deletion strains, locus YKR001C, strain vps1, active compounds read low 1.01 | S. cerevisiae deletion strains, locus YKR026C, strain gcn3, active compounds read low 0.991 | S. cerevisiae deletion strains, locus YKR091W, strain srl3, active compounds read low 0.996 | S. cerevisiae deletion strains, locus YLL001W, strain dnm1, active compounds read low 0.999 | S. cerevisiae deletion strains, locus YLL026W, active compounds read low 0.994 | S. cerevisiae deletion strains, locus YLL041C, strain sdh2, active compounds read low 0.996 | S. cerevisiae deletion strains, locus YLR027C, strain aat2, active compounds read low 0.985 | S. cerevisiae deletion strains, locus YLR039C, strain RIC1, active compounds read low 1.06 | S. cerevisiae deletion strains, locus YLR058C, strain SHM2, active compounds read low 1.01 | S. cerevisiae deletion strains, locus YLR102C, strain apc9, active compounds read low 0.987 | S. cerevisiae deletion strains, locus YLR113W, strain HOG1, active compounds read low 1.03 | S. cerevisiae deletion strains, locus YLR221C, strain rsa3, active compounds read low 0.992 | S. cerevisiae deletion strains, locus YLR258W, strain gsy2, active compounds read low 0.997 | S. cerevisiae deletion strains, locus YLR262C, strain YPT6 (second series), active compounds read low 1.02 | S. cerevisiae deletion strains, locus YLR262C, strain YPT6, active compounds read low 1.08 | S. cerevisiae deletion strains, locus YLR268W, strain sec22, active compounds read low 1.05 | S. cerevisiae deletion strains, locus YLR320W, strain mms22, active compounds read low 0.994 | S. cerevisiae deletion strains, locus YLR330W, strain CHS5, active compounds read low 1.01 | S. cerevisiae deletion strains, locus YLR342W, strain FKS1 (second series), active compounds read low 1.08 | S. cerevisiae deletion strains, locus YLR342W, strain FKS1, active compounds read low 0.997 | S. cerevisiae deletion strains, locus YLR357W, strain rsc2, active compounds read low 0.958 | S. cerevisiae deletion strains, locus YLR370C, strain arc18, active compounds read low 0.992 | S. cerevisiae deletion strains, locus YLR371W, strain rom2, active compounds read low 0.984 | S. cerevisiae deletion strains, locus YLR384C, strain iki3, active compounds read low 1 | S. cerevisiae deletion strains, locus YLR418C, strain cdc73, active compounds read low 0.988 | S. cerevisiae deletion strains, locus YML016C, strain PPZ1, active compounds read low 0.994 | S. cerevisiae deletion strains, locus YML032C, strain rad52, active compounds read low 1.02 | S. cerevisiae deletion strains, locus YML120C, strain ndi1, active compounds read low 1 | S. cerevisiae deletion strains, locus YML124C, strain tub3, active compounds read low 0.997 | S. cerevisiae deletion strains, locus YMR058W, strain fet3, active compounds read low 1.01 | S. cerevisiae deletion strains, locus YMR078C, strain ctf18, active compounds read low 0.986 | S. cerevisiae deletion strains, locus YMR125W, strain sto1, active compounds read low 0.992 | S. cerevisiae deletion strains, locus YMR129W, active compounds read low 0.99 | S. cerevisiae deletion strains, locus YMR205C, strain PFK2, active compounds read low 0.997 | S. cerevisiae deletion strains, locus YMR223W, strain ubp8, active compounds read low 1.01 | S. cerevisiae deletion strains, locus YMR231W, strain pep5, active compounds read low 0.967 | S. cerevisiae deletion strains, locus YMR307W, strain GAS1, active compounds read low 1.08 | S. cerevisiae deletion strains, locus YNL067W, strain RPL9B, active compounds read low 1 | S. cerevisiae deletion strains, locus YNL071W, strain lat1, active compounds read low 1 | S. cerevisiae deletion strains, locus YNL128W, strain TEP1, active compounds read low 1.04 | S. cerevisiae deletion strains, locus YNL183C, strain NPR1, active compounds read low 0.988 | S. cerevisiae deletion strains, locus YNL209W, strain ssb2, active compounds read low 1.02 | S. cerevisiae deletion strains, locus YNL233W, strain BNI4, active compounds read low 0.99 | S. cerevisiae deletion strains, locus YNL248C, strain rpa49, active compounds read low 1 | S. cerevisiae deletion strains, locus YNL250W, strain rad50, active compounds read low 0.956 | S. cerevisiae deletion strains, locus YNL271C, strain bni1, active compounds read low 0.994 | S. cerevisiae deletion strains, locus YNL298W, strain CLA4, active compounds read low 0.998 | S. cerevisiae deletion strains, locus YNL307C, strain MCK1, active compounds read low 0.998 | S. cerevisiae deletion strains, locus YNL322C, strain KRE1 (second series), active compounds read low 0.987 | S. cerevisiae deletion strains, locus YNR049C, strain mso1, active compounds read low 0.994 | S. cerevisiae deletion strains, locus YNR052C, strain pop2, active compounds read low 0.985 | S. cerevisiae deletion strains, locus YOL012C, strain htz1 0.85 | S. cerevisiae deletion strains, locus YOL147C, strain pex11, active compounds read low 1 | S. cerevisiae deletion strains, locus YOR001W, strain rrp6, active compounds read low 1.01 | S. cerevisiae deletion strains, locus YOR061W, strain CKA2, active compounds read low 1.01 | S. cerevisiae deletion strains, locus YOR069W, strain VPS5, active compounds read low 0.986 | S. cerevisiae deletion strains, locus YOR070C, strain gyp1, active compounds read low 1.02 | S. cerevisiae deletion strains, locus YOR080W, strain dia2, active compounds read low 0.99 | S. cerevisiae deletion strains, locus YOR083W, strain WHI5, active compounds read low 1.01 | S. cerevisiae deletion strains, locus YOR106W, strain vam3, active compounds read low 1.04 | S. cerevisiae deletion strains, locus YOR136W, strain idh2, active compounds read low 0.991 | S. cerevisiae deletion strains, locus YOR144C, strain elg1, active compounds read low 1 | S. cerevisiae deletion strains, locus YOR184W, strain ser1, active compounds read low 1.1 | S. cerevisiae deletion strains, locus YOR231W, strain MKK1, active compounds read low 1.04 | S. cerevisiae deletion strains, locus YOR265W, strain rbl2, active compounds read low 1.02 | S. cerevisiae deletion strains, locus YOR270C, strain vph1, active compounds read low 1.04 | S. cerevisiae deletion strains, locus YOR290C, strain snf2, active compounds read low 1.01 | S. cerevisiae deletion strains, locus YOR316C, strain cot1, active compounds read low 0.99 | S. cerevisiae deletion strains, locus YPL051W, strain arl3, active compounds read low 1 | S. cerevisiae deletion strains, locus YPL055C, strain LGE1, active compounds read low 1.07 | S. cerevisiae deletion strains, locus YPL078C, strain atp4, active compounds read low 1.01 | S. cerevisiae deletion strains, locus YPL106C, strain sse1, active compounds read low 0.986 | S. cerevisiae deletion strains, locus YPL240C, strain hsp82, active compounds read low 1 | S. cerevisiae deletion strains, locus YPL241C, strain CIN2, active compounds read low 1.01 | S. cerevisiae deletion strains, locus YPL256C, strain CLN2, active compounds read low 1.02 | S. cerevisiae deletion strains, locus YPR119W, strain clb2, active compounds read low 0.997 | S. cerevisiae deletion strains, locus YPR141C, strain kar3, active compounds read low 0.971 | S. cerevisiae deletion strains, locus YPR163C, strain tif3, active compounds read low 0.997 | S. cerevisiae deletion strains, locus YPR167C, strain met16, active compounds read low 0.992 | S. cerevisiae deletion strains, strain wtn01, active compounds read low 1.03 | S. cerevisiae strains, strain wild type, active compounds read low 1.05
